The source of these data is PubChem BioAssay (Tox21).

SMILES strings stand for the structures. Where “and” joins values, the source holds several entries; their conditions need not be identical. Equal values may be shown once. Values without a mark were called inactive. Records with an inconclusive call do not appear. Calls of active or inactive are those of the source. Unless noted, calls follow the shape of the dose curve; as a rule, active = well fitted curve in the direction sought with a large enough effect in the repeat runs; inconclusive = weak or mixed curves; inactive = no such curve, though single readings can be large; an effect the other way counts as inactive or inconclusive.

Assay [1] in a line: Human pregnane X receptor (PXR) small molecule agonists, qHTS cell viability counter screen (AID 1346977). Also: nearly all actives have a fitted effect of over 50% in size. The essentials:
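Cytotoxicity counter screen run in the same wells as the PXR luciferase assay, using PXR-Luc HepG2 cells in charcoal-stripped serum medium. Viability: CellTiter-Fluor fluorescence after 24hr compound treatment.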
(Quantitative high-throughput screening tests each substance at several concentrations.)

Assay [2] in a line: Caspase-3/7 induction in HepG2 cells by small molecules, qHTS assay (AID 1346978). Also: nearly all actives have a fitted effect of over 15% in size. The essentials:
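Wild-type HepG2 cells (2,000/well) were settled 5 h at 37 C, 5% CO2, then exposed to compounds in DMSO for 17 h. Caspase-3/7 activity was read by luminescence 30 min after adding Caspase-Glo 3/7 reagent at room temperature.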

Assay [3] is described as follows: Caspase-3/7 induction in CHO-K1 cells by small molecules, qHTS cell viability counter screen (AID 1346979). Also: nearly all actives have a fitted effect of over 35% in size. The essentials:
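Cytotoxicity counter screen run in parallel with the caspase-3/7 assay: CHO-K1 cells, 16hr compound treatment at 37C, then CellTiter-Fluor for 1hr before fluorescence reading.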

Assay [4] is described as follows: Caspase-3/7 induction in CHO-K1 cells by small molecules, qHTS assay (AID 1346980). Also: nearly all actives have a fitted effect of over 15% in size. A digest of the protocol: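 Wild-type cells were seeded at 1,500 per well and settled 5 hr at 37 C, 5% CO2, then exposed to DMSO-dissolved compounds for 17 hr. Caspase-Glo 3/7 reagent was added, and luminescence was read after 30min at room temperature.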
Assay [5] is described as follows: Caspase-3/7 induction in HepG2 cells by small molecules, qHTS cell viability counter screen (AID 1346981). Also: series mostly up to about 92 µM; nearly all actives have a fitted effect of over 30% in size. The essentials:
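Fluorescence read-out of live-cell protease activity (CellTiter-Fluor) after 1 hr with reagent. This was measured in the same wells as the caspase-3/7 luminescence, on HepG2 cells exposed to DMSO-dissolved compounds for 16 hr at 37 C.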

In assay [6] the target is Nuclear receptor subfamily 1 group I member 2 (Homo sapiens) (UniProt O75469). The experiment in a line: Human pregnane X receptor (PXR) small molecule agonists, qHTS assay (AID 1346982). Also: nearly all actives have a fitted effect of over 35% in size. Also: potency is read from the fitted curve at half-maximal effect. A digest of the protocol:
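HepG2 PXR-Luc reporter line, 5% charcoal-stripped FBS; 5 hr pre-incubation, compound (DMSO) 24 hr at 37 C/5% CO2; ONE-Glo 30 min RT; luminescence read-out.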

The target in assay [7] is Acetylcholinesterase (Homo sapiens) (UniProt P22303). Description: Acetylcholinesterase (AChE) small molecule antagonists: colormetric cell-based qHTS assay (AID 1347395; calls by dose curve; also: nearly all actives have a fitted effect of over 30% in size). The essentials: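 Cells (SH-SY5Y, 2,000 per well) are seeded and left overnight at 37 C. Compound is added for 30 min, then DTNB and acetylthiocholine for a further 90 min at 37 C before absorbance-based thiocholine detection.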

For assay [8] the target is unchanged. Description: Acetylcholinesterase (AChE) small molecule antagonists: enzyme-based qHTS assay (AID 1347397; calls by dose curve; also: nearly all actives have a fitted effect of over 55% in size). The conditions noted are these: Potency: AChE enzyme activity inhibition; outcome: AChE enzyme activity inhibition. A digest of the protocol:
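Tox21 library chemicals are tested in qHTS format against recombinant human AChE. The enzyme, dispensed at 50 mU/mL, sits with compound for 30 min at room temperature. A DTNB–acetylthiocholine cocktail follows, and colour is read after 10 min.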

Assay [9] shares this target. Description: Acetylcholinesterase (AChE) small molecule antagonists: fluorescence cell-based qHTS assay (AID 1347398; calls by dose curve; also: nearly all actives have a fitted effect of over 50% in size). The conditions noted are these: Potency: AChE activity; outcome: AChE activity. A digest of the protocol: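 Cellular AChE inhibition: SH-SY5Y cells treated with test chemical for 30 min at 37 C, then acetylthiocholine hydrolysis followed over 40 min at room temperature via thiocholine-reactive Thiolite Green fluorescence (490/520 nm).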

Assay [10] has the same target. Description: Acetylcholinesterase (AChE) small molecule antagonists: enzyme-based qHTS assay with human liver microsomes (AID 1347399; calls by dose curve; also: nearly all actives have a fitted effect of over 60% in size). The conditions noted are these: Potency: qHTS inhibition; outcome: qHTS inhibition. A digest of the protocol: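 Recombinant human AChE (50 mU/mL in the enzyme mix) and human liver microsomes (0.25 mg/mL final) were preincubated with compound and NADPH (0.25 mg/mL final) for 30 min at 37 C. Acetylthiocholine/DTNB was then added; thiocholine was read colorimetrically after 10 min at room temperature.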

Assay [11] deals with Cytochrome P450 2D6 (Homo sapiens) (UniProt P10635). The experiment in a line: Cytochrome P450 Family 2 Subfamily D Member 6 (CYP2D6) small molecule antagonists: luciferase reporter qHTS assay (AID 1671196). Also: nearly all actives have a fitted effect of over 50% in size. Also: potency is read from the fitted curve at half-maximal effect. A digest of the protocol:
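Luminogenic proluciferin substrate, CYP2D6 enzyme; 10 min RT preincubation with compound, NADPH regeneration system added, 1 h RT. Stop/detection reagent, 20 min RT, luminescence read (RLU). Signal proportional to CYP activity.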
In general terms: A reporter such as luciferase makes a cellular process visible.

Assay [12] concerns the target Cytochrome P450 2C19 (Homo sapiens) (UniProt P33261). Description: Cytochrome P450 Family 2 Subfamily C Member 19 (CYP2C19) small molecule antagonists: luciferase reporter qHTS assay (AID 1671197). Also: nearly all actives have a fitted effect of over 65% in size. Also: potency is read from the fitted curve at half-maximal effect. The essentials:
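First, compounds are pinned into enzyme-substrate mix and held 10 min at room temperature. Second, NADPH regeneration solution is added and plates incubate 1 h at 37C. Third, detection reagent is added and luminescence read after 20 min.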

In assay [13] the target is Cytochrome P450 1A2 (Homo sapiens) (UniProt P05177). Description: Cytochrome P450 Family 1 Subfamily A Member 2 (CYP1A2) small molecule antagonists: luciferase reporter qHTS assay (AID 1671199). Also: nearly all actives have a fitted effect of over 50% in size. Also: potency is read from the fitted curve at half-maximal effect. The essentials:
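Luminescence readout (relative luminescence units) after luciferin detection reagent, 20 min RT. Preceded by 1 h room-temperature CYP1A2 reaction with NADPH regeneration solution following 10 min compound preincubation with enzyme and proluciferin substrate. Furafylline positive control.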

The target in assay [14] is Voltage-gated inwardly rectifying potassium channel KCNH2 (Homo sapiens) (UniProt Q12809). Description: Human Ether-a-go-go-Related Gene (hERG) channel small molecule antagonists: fluorescence cell-based qHTS assay (AID 1671200). A digest of the protocol:
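Fluorescence at 540 nm emission (480 nm excitation) was recorded kinetically for 2 min at 1-second intervals once the thallium-containing stimulus reached cells previously loaded with FluxOR II dye.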
In general terms: The hERG channel carries a current that helps repolarise heart muscle cells.

Assay [15] concerns the target Cytochrome P450 3A4 (Homo sapiens) (UniProt P08684). The experiment in a line: Cytochrome P450 Family 3 Subfamily A Member 4 (CYP3A4) small molecule antagonists: luciferase reporter qHTS assay (AID 1671201). Also: nearly all actives have a fitted effect of over 50% in size. Also: potency is read from the fitted curve at half-maximal effect. A digest of the protocol:
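qHTS, 1536-well. CYP3A4 + proluciferin substrate, cpd 10 min RT → NADPH regen 1 h RT → detection reagent 20 min → luminescence (RLU). Ketoconazole positive control.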

For assay [16], the target named is Cytochrome P450 2C9 (Homo sapiens) (UniProt P11712). Description: Cytochrome P450 Family 2 Subfamily C Member 9 (CYP2C9) small molecule antagonists: luciferase reporter qHTS assay (AID 1671198). Also: nearly all actives have a fitted effect of over 50% in size. Also: potency is read from the fitted curve at half-maximal effect. The essentials:
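CYP2C9 activity was measured with a P450-Glo proluciferin substrate. Enzyme–substrate mix was held with compound for 10 min at room temperature, then NADPH regeneration solution was added for 1 h at 37C. Luciferin product was read as luminescence.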

For assay [17], the target named is Nuclear receptor subfamily 1 group I member 2 (Rattus norvegicus) (UniProt Q9R1A7). The experiment in a line: Rat pregnane X receptor (rPXR) activation by small molecules, qHTS assay (AID 1346983). Also: nearly all actives have a fitted effect of over 20% in size. The conditions noted are these: rPXR luciferase reporter cells, One-Glo luminescence, 24 h; stronger effect = higher value. A digest of the protocol: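 Cell-based rPXR luciferase reporter assay, 2,000 cells per well, rested 5hr at 37 C before compound addition in DMSO, then 24 hr at 37 C. One-Glo reagent was added and luminescence read after 30 min at room temperature.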

In assay [18] the target is Nuclear receptor subfamily 1 group I member 2 (Homo sapiens) (UniProt O75469). Description: CYP3A4 induction through human pregnane X receptor (PXR) by small molecules, qHTS assay (AID 1346984). Also: nearly all actives have a fitted effect of over 40% in size. A digest of the protocol:
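HepG2-derived DPX-2 line carrying PXR plus a CYP3A4-promoter luciferase reporter; cells plated 5 hr, compound-exposed 24 hr at 37C. CYP3A4 activity probed with 3uM (final) Luciferin-IPA for 3hr, then luciferase read after One-Glo.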

The target is the same in assay [19]. Description: Human pregnane X receptor (PXR) activation by small molecules, qHTS assay (AID 1346985). Also: nearly all actives have a fitted effect of over 40% in size. The essentials:
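DPX-2 cells (HepG2 co-transfected with a PXR response element and a CYP3A4-promoter luciferase construct) were seeded at 2,000 per well, rested 5 hr at 37C, then exposed to DMSO-dissolved compounds for 24 hr. Activation was read as luciferase luminescence.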
% is scaled to controls: 0 for no effect and ±100 for the full control effect.

Sequence of Acetylcholinesterase (Homo sapiens) (P22303 whole entry, looked up): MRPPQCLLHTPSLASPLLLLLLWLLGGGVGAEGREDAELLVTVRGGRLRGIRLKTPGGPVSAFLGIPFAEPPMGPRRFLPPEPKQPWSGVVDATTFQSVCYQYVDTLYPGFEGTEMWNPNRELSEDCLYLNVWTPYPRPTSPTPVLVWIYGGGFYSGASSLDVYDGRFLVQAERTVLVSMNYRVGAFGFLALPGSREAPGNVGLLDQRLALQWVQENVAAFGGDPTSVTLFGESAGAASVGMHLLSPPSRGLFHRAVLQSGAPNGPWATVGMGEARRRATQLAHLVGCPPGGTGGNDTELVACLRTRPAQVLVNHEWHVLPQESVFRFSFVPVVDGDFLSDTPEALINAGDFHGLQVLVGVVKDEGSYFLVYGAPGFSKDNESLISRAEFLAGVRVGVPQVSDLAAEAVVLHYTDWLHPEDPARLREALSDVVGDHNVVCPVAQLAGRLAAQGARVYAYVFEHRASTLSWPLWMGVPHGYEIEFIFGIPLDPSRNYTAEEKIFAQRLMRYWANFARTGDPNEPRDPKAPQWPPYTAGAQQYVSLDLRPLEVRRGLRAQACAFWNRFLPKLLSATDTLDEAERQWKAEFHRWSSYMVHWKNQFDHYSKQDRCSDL
Sequence of Nuclear receptor subfamily 1 group I member 2 (Homo sapiens) (O75469 whole entry, looked up): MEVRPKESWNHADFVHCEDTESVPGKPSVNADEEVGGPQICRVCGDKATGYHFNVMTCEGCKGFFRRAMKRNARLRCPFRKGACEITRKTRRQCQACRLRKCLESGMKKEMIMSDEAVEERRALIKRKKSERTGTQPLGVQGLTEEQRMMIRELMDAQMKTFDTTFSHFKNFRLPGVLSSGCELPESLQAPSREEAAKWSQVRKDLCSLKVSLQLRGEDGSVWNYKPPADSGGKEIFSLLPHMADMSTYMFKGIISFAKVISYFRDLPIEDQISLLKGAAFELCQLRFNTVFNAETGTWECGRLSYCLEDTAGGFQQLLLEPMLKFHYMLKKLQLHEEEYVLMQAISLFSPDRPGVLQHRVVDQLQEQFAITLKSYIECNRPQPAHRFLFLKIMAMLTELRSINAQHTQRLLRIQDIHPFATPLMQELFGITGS
Sequence of Cytochrome P450 3A4 (Homo sapiens) (P08684 whole entry, looked up): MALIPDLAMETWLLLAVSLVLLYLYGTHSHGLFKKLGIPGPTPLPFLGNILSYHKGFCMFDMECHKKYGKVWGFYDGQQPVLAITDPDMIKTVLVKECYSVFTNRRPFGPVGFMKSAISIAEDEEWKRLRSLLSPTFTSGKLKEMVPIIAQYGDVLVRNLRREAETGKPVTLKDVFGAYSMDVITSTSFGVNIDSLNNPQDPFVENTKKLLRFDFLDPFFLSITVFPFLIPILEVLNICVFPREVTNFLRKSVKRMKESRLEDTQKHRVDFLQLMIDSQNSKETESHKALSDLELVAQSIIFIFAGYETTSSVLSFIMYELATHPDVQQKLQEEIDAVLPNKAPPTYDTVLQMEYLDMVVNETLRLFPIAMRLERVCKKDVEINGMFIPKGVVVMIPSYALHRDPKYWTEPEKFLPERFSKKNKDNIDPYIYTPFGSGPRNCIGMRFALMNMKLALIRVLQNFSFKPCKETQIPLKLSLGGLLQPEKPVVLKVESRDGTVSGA
Sequence of Cytochrome P450 1A2 (Homo sapiens) (P05177 whole entry, looked up): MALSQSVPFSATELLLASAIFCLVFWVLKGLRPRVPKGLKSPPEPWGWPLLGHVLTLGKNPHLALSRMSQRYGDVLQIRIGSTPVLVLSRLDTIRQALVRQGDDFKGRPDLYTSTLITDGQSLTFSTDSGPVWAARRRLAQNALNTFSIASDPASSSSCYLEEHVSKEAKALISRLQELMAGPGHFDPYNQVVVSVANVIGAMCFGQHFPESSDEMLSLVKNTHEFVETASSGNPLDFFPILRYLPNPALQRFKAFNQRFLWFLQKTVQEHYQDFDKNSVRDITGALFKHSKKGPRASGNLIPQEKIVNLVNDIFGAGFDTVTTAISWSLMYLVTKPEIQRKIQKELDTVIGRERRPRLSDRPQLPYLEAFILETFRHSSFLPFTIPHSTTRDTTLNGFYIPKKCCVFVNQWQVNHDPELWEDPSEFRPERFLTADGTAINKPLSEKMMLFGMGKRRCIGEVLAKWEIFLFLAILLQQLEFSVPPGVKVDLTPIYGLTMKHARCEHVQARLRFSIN
Sequence of Cytochrome P450 2C9 (Homo sapiens) (P11712 whole entry, looked up): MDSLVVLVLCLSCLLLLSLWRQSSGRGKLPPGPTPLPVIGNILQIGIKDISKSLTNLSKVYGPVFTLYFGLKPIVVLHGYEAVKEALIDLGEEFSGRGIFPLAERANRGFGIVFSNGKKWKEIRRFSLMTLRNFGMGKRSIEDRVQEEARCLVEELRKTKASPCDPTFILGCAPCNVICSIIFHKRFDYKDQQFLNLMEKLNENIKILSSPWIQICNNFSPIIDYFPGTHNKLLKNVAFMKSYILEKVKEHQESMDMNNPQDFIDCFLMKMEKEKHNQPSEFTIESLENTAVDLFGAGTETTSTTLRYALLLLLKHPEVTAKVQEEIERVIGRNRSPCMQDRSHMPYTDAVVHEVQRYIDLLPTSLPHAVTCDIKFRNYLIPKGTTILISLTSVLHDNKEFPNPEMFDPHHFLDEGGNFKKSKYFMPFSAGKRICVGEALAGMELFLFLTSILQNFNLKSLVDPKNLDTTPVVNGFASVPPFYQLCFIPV
Sequence of Voltage-gated inwardly rectifying potassium channel KCNH2 (Homo sapiens) (Q12809 whole entry, looked up): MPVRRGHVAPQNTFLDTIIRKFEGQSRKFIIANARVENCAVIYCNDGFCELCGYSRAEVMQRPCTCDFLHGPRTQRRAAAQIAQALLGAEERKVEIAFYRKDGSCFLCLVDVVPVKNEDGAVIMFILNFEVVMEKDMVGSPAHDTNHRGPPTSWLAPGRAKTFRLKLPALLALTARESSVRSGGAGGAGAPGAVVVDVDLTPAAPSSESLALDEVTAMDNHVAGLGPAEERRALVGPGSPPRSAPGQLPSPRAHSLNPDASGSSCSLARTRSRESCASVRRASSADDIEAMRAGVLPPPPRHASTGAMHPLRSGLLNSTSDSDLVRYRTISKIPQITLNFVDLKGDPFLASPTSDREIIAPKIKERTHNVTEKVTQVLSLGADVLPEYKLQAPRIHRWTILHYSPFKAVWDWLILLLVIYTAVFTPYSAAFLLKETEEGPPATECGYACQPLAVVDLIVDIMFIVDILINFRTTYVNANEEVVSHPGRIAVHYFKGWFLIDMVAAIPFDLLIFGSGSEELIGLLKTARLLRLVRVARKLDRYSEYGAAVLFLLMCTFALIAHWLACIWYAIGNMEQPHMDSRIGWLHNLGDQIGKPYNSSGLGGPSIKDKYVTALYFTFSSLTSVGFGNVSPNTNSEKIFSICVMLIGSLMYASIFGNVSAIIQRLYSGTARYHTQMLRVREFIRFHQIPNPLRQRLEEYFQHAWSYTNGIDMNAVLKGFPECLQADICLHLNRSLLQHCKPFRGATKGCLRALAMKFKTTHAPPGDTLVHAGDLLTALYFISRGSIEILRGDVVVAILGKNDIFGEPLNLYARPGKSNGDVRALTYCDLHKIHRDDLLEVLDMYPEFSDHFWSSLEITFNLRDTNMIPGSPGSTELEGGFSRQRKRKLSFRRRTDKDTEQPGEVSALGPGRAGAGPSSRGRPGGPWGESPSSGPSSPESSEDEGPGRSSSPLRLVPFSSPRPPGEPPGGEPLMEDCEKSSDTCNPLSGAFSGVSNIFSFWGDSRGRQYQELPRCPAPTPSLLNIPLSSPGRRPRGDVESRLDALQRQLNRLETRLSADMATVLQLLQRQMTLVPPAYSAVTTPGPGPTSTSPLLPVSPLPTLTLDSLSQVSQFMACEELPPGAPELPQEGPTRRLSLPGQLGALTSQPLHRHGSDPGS
Sequence of Cytochrome P450 2D6 (Homo sapiens) (P10635 whole entry, looked up): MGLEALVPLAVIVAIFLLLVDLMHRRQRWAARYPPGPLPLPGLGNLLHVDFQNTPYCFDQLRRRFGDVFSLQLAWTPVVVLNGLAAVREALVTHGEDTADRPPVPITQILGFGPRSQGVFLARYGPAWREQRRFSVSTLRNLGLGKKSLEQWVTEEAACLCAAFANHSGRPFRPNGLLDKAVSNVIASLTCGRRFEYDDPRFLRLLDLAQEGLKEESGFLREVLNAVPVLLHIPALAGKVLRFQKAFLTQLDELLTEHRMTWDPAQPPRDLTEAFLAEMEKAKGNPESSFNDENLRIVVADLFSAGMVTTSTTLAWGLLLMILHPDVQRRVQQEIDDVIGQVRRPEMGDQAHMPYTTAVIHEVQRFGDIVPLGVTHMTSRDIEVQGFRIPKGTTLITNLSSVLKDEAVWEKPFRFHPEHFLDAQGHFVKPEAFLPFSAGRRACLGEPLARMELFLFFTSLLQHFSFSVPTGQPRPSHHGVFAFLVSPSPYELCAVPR
Sequence of Cytochrome P450 2C19 (Homo sapiens) (P33261 whole entry, looked up): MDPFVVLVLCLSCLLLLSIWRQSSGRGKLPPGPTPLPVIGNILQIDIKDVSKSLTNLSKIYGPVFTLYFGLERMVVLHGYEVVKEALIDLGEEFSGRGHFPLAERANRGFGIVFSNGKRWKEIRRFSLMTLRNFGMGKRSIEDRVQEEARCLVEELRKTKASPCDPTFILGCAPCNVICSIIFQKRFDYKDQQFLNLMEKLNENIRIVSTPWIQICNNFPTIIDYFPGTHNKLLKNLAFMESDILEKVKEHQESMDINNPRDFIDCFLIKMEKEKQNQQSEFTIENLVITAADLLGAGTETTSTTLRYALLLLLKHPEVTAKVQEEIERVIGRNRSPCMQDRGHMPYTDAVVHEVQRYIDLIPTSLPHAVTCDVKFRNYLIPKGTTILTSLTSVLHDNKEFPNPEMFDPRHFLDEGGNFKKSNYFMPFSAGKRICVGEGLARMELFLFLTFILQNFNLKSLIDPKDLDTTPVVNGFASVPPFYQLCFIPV

Regarding `CC(C)(C)OOC(C)(C)CCC(C)(C)OOC(C)(C)C`, the Potency result in [1], in assay [2], in [3], in assay [4], in [5] and in assay [6] was “inactive” each time. The Potency result in assay [7], in assay [8], in assay [9], in assay [10], in assay [11] and in assay [12] was “inactive” throughout. For the same compound, the Potency entry in [13], in assay [14] and in assay [15] was “inactive” each time.
Regarding `C=CC(=O)NC(C)(C)CC(C)=O`, the Potency entry in [1], in [2], in assay [3], in assay [4], in assay [5] and in [6] was “inactive” throughout. In addition, the Potency result in [7], in assay [8], in [9], in assay [10], in [12] and in assay [16] was “inactive” in each case. Also, the Potency entry in assay [13], in assay [14] and in [15] was “inactive” throughout. For the same compound, in assay [11], the Potency is 35.6 µM (active).
With `CCc1cnc(C2=NC(C)(C(C)C)C(=O)N2)c(C(=O)O)c1` (stereo unspecified), the Potency result in [1], in assay [2], in assay [3], in assay [4], in assay [5] and in assay [6] was “inactive” throughout. Besides, the Potency result in [7], in [8], in assay [9], in [10], in [11] and in assay [12] was “inactive” each time. Besides, the Potency entry in assay [16], in [13], in assay [14] and in assay [15] was “inactive” throughout.
Take `CCCCC(CC)COC(=O)c1c(Br)c(Br)c(Br)c(Br)c1C(=O)OCC(CC)CCCC` (stereo unspecified): the Potency result in assay [1], in assay [2], in [3], in [4], in assay [5] and in [7] was “inactive” each time. Further, the Potency result in assay [8], in assay [9], in assay [10], in assay [11], in assay [12] and in assay [16] was “inactive” each time. Moreover, the Potency result in [13], in [14] and in assay [15] was “inactive” in each case. The Potency in assay [6] was 16.8 µM (active).
Regarding `O=CC=O`, the Potency result in assay [1], in assay [2], in assay [3], in assay [4], in [5] and in [6] was “inactive” throughout. Moreover, the Potency entry in assay [19], in assay [7], in assay [8], in [9], in assay [10] and in [11] was “inactive” each time. Also, the Potency result in assay [12], in assay [16], in assay [13], in assay [14] and in assay [15] was “inactive” in each case. The max activation in assay [17] was -4.84%. For the same compound, in assay [18], the outcome was inactive.
As to `Nc1cccc2ccccc12`, the Potency result in assay [1], in [2], in [3], in [4], in assay [5] and in assay [7] was “inactive” throughout. Also, the Potency result in assay [8], in assay [9], in [10] and in assay [14] was “inactive” in each case. In addition, the Potency was 48.9 µM (active) and 61.1 µM (active) in assay [6]; 31.9 µM (active) and 31.7 µM (active) in assay [11]; 16 µM (active) and 20 µM (active) in [12]; 35.8 µM (active) and 50.2 µM (active) in assay [16]; 10.1 µM (active) and 5.64 µM (active) in assay [13]; 35.6 µM (active) in assay [15].
On to `CC(C)CCON=O`, for which the Potency entry in assay [1], in assay [2], in [3], in [4], in assay [5] and in [6] was “inactive” throughout. The Potency result in [19], in assay [7], in assay [8], in assay [9], in assay [10] and in assay [12] was “inactive” each time. The Potency result in [16], in [13], in [14] and in assay [15] was “inactive” throughout. The max activation in assay [17] was -3.41%. Besides, in assay [18], the compound was called inactive.
